# Test results as given in PubChem BioAssay (EPA / NIEHS).
# Results filed as inconclusive are left out. Active and inactive are the calls of the source. How the source made its calls: active means hit-call score of the fitted dose curve at least 0.9, where 1 is the maximum; inconclusive means response in the unintended direction; inactive means score below 0.9.
# How the values were obtained:
# [1] = biological target: human Beta-secretase (BACE), BACE1 (gene 23621) (UniProt P56817); assay: NVS_ENZ_hBACE: NovaScreen (NVS) Enzymatic Assay for human Beta-secretase (BACE) (AID 2283140);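 further: hits are inhibitors that reduce fluorescent substrate signal versus DMSO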
# How it was run: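 Enzyme activity of SF9-produced BACE1 is measured cell-free by fluorescence, 1 hour post dosing, normalised to DMSO. Screening used 25 uM in duplicate, with concentration-response follow-up for actives.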
# [2] = biological target: human Colony Stimulating Factor 1 Receptor (CSF1R), CSF1R (gene 1436) (UniProt P07333); assay: NVS_ENZ_hCSF1R: NovaScreen (NVS) Enzymatic Assay for human Colony Stimulating Factor 1 Receptor (CSF1R) (AID 2283150)
# How it was run: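 Compounds screened in duplicate at 25 uM, then concentration-response (top 50 uM) for those passing threshold such as 30% inhibition; recombinant CSF1R activity measured 1 h post-dosing via fluorescent substrate/product mobility-shift separation, loss of signal versus DMSO.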
# [3] = biological target: human Elastase, ELANE (gene 1991) (UniProt P08246); assay: NVS_ENZ_hElastase: NovaScreen (NVS) Enzymatic Assay for human Elastase (AID 2283153)
# How it was run: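 Concentration-response to 50 uM max, run singly for chemicals passing a threshold (e.g., 30% inhibition) in a duplicate 25 uM single-point screen. Neutrophil-derived human elastase, absorbance read-out of enzyme activity at 1.5 h; DMSO baseline.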
# [4] = biological target: human Janus Kinase 2 (Jak2), JAK2 (gene 3717) (UniProt O60674); assay: NVS_ENZ_hJak2: NovaScreen (NVS) Enzymatic Assay for human Janus Kinase 2 (Jak2) (AID 2283169)
# How it was run: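 Single-point duplicate screen at 25 uM, with hits run in concentration series to a 50 uM top dose. Substrate-product separation by mobility shift with fluorescence detection, 1 h post-dosing; DMSO baseline.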
# [5] = biological target: human AKT serine/threonine Kinase 1 (AKT1), AKT1 (gene 207) (UniProt P31749); assay: NVS_ENZ_hAKT1: NovaScreen (NVS) Enzymatic Assay for human AKT serine/threonine Kinase 1 (AKT1) (AID 2283138)
# How it was run: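 A biochemical assay with recombinant enzyme and specific substrate, read by fluorescence intensity with mobility-shift separation 1 hour after dosing. Actives from 25 uM duplicate screening were titrated up to 50 uM against DMSO baseline.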
# [6] = biological target: human Caspase 8 (CASP8), CASP8 (gene 841) (UniProt Q14790); assay: NVS_ENZ_hCASP8: NovaScreen (NVS) Enzymatic Assay for human Caspase 8 (CASP8) (AID 2283146)
# How it was run: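 The primary screen tested compounds in duplicate at a single 25 uM concentration, with actives followed up in concentration series. Activity of recombinant (E. coli) protease was measured by fluorescence 1 h post-dose, as signal loss against DMSO.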
# [7] = biological target: human Dual Specificity Protein Phosphatase 3 (DUSP3), DUSP3 (gene 1845) (UniProt P51452); assay: NVS_ENZ_hDUSP3: NovaScreen (NVS) Enzymatic Assay for human Dual Specificity Protein Phosphatase 3 (DUSP3) (AID 2283152);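 further: phosphatase activity of recombinant human DUSP3 on a fluorogenic substrate without cells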
# How it was run: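 Cell-free fluorescence-intensity enzyme activity assay with recombinant protein and substrate; loss of signal fitted relative to DMSO baseline. Primary screen in duplicate at 25 uM, actives then run in concentration series; measured 0 h after dosing.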
# [8] = biological target: human Esterase Plasma (ES), BCHE (gene 590) (UniProt P06276); assay: NVS_ENZ_hES: NovaScreen (NVS) Enzymatic Assay for human Esterase Plasma (ES) (AID 2283157)
# How it was run: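 Human plasma-derived enzyme, cell-free, colorimetric readout at 0.25 h. Primary screen 25 uM in duplicate; hits (e.g. ≥30% inhibition) rerun singleton up to 50 uM. DMSO = negative control/baseline.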
# [9] = biological target: human Casein Kinase 1-delta (CK1D), CSNK1D (gene 1453) (UniProt P48730); assay: NVS_ENZ_hCK1D: NovaScreen (NVS) Enzymatic Assay for human Casein Kinase 1-delta (CK1D) (AID 2283148)
# How it was run: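 Recombinant human CK1-delta, cell-free; fluorescent substrate with electrophoretic mobility-shift separation of product, read 1 h after dosing. Single 25 uM duplicate screen, then concentration-response up to 50 uM; loss of signal vs DMSO.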
# [10] = biological target: human Insulin Receptor (InsR), INSR (gene 3643) (UniProt P06213); assay: NVS_ENZ_hInsR: NovaScreen (NVS) Enzymatic Assay for human Insulin Receptor (InsR) (AID 2283168)
# How it was run: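 Cell-free enzyme assay read 1 h post-dose by fluorescence after substrate/product mobility-shift separation. Duplicate 25 uM primary screen, then singleton concentration-response up to 50 uM for compounds passing threshold; loss of signal vs DMSO.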
# CDK2 (gene 1017) = CDK2 (gene 1017) (UniProt P24941); assay: NVS_ENZ_hCDK2: NovaScreen (NVS) Enzymatic Assay for human Cyclin-Cependent Kinase 2 (CDK2) (AID 2283144)
# How it was run: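 Compounds screened in duplicate at 25 uM, then in singleton concentration-response to a maximum of 50 uM, against recombinant CDK2; kinase activity read 1 hr after dosing by fluorescence with mobility-shift separation of substrate and product.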
# [11] = biological target: human Ephrin type-A Receptor 1 (EphA1), EPHA1 (gene 2041) (UniProt P21709); assay: NVS_ENZ_hEphA1: NovaScreen (NVS) Enzymatic Assay for human Ephrin type-A Receptor 1 (EphA1) (AID 2283158);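 further: activity is signal loss versus DMSO meaning EphA1 kinase inhibition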
# How it was run: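 Fluorescent substrate conversion, resolved by mobility-shift separation, measured 1 hour post-dosing using recombinant enzyme; signal loss relative to DMSO baseline. Single-concentration duplicates at 25 uM preceded singleton concentration series topping at 50 uM.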
# [12] = biological target: Glycogen synthase kinase-3 beta (Homo sapiens) (UniProt P49841); assay: NVS_ENZ_hGSK3b: NovaScreen (NVS) Enzymatic Assay for human Glycogen Synthase Kinase-3 beta (GSK3b) (AID 2283165)
# How it was run: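 Recombinant enzyme with specific fluorescent substrate, 1 h, product separated by electrophoretic mobility shift. Primary duplicate screen at 25 uM; actives (e.g. 30% inhibition) followed in singleton concentration-response to 50 uM. Signal loss fitted versus DMSO.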
# [13] = biological target: human Caspase 4 (CASP4), CASP4 (gene 837) (UniProt P49662); assay: NVS_ENZ_hCASP4: NovaScreen (NVS) Enzymatic Assay for human Caspase 4 (CASP4) (AID 2283143)
# How it was run: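 Compounds were first tested in duplicate at 25 uM, and hits were titrated singly to a 50 uM maximum. Recombinant protease from E. coli was read by fluorescence 2 h post-dose, and activity loss was fitted against the DMSO baseline.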
# [14] = biological target: human Acid Phosphatase 1 (ACP1), ACP1 (gene 52) (UniProt P24666); assay: NVS_ENZ_hACP1: NovaScreen (NVS) Enzymatic Assay for human Acid Phosphatase 1 (ACP1) (AID 2283136)
# How it was run: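 Cell-free fluorescence read-out of phosphatase activity, substrate and product separated by mobility shift, taken 1.5 h after compound addition; protein produced in Sf9. Single 25 uM duplicate screen, followed by concentration series for actives, scored as signal loss relative to DMSO.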
# [15] = biological target: human Caspase 5 (CASP5), CASP5 (gene 838) (UniProt P51878); assay: NVS_ENZ_hCASP5: NovaScreen (NVS) Enzymatic Assay for human Caspase 5 (CASP5) (AID 2283137)
# How it was run: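 Caspase 5 enzyme activity, detected as fluorescence signal loss, is measured in a biochemical format using E. coli-expressed protein. Reading occurs 2 hours post-dosing. Screening runs at 25 uM, with confirmed actives titrated to 50 uM maximum.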
# [16] = biological target: human c-Jun N-terminal Kinases (JNK2), MAPK9 (gene 5601) (UniProt P45984); assay: NVS_ENZ_hJNK2: NovaScreen (NVS) Enzymatic Assay for human c-Jun N-terminal Kinases (JNK2) (AID 2283171)
# How it was run: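 Chemicals first tested in duplicate at 25 uM, then in singleton concentration series up to 50 uM, against extracted JNK2 enzyme. Activity loss read by fluorescence with mobility-shift separation 1 h post-dose; DMSO baseline.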
# [17] = biological target: Histone deacetylase 3 (Homo sapiens) (UniProt O15379); assay: NVS_ENZ_hHDAC3: NovaScreen (NVS) Enzymatic Assay for human Histone Deacetylase 3 (HDAC3) (AID 2283163)
# How it was run: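 Cell-free enzyme format: loss of fluorescent product after mobility-shift separation, 1 h incubation, recombinant human HDAC3. Single 25 uM duplicate screen first, then concentration series to a 50 uM top for hits; DMSO as baseline.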
# Sequence of human Caspase 8 (CASP8), CASP8 (gene 841) (Q14790 whole entry, looked up): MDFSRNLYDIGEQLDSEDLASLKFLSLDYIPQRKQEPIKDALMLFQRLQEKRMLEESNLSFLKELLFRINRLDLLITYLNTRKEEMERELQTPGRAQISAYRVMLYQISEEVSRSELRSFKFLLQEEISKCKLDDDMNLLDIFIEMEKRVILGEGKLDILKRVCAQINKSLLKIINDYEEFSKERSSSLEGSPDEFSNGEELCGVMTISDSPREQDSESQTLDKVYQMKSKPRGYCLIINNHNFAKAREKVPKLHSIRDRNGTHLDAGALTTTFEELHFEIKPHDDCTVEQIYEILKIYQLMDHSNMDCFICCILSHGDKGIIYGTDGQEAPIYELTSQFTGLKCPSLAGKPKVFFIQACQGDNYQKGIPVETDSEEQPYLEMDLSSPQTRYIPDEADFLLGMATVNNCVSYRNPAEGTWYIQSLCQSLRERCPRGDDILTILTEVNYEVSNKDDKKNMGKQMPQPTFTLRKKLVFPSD
# Sequence of human Esterase Plasma (ES), BCHE (gene 590) (P06276 whole entry, looked up): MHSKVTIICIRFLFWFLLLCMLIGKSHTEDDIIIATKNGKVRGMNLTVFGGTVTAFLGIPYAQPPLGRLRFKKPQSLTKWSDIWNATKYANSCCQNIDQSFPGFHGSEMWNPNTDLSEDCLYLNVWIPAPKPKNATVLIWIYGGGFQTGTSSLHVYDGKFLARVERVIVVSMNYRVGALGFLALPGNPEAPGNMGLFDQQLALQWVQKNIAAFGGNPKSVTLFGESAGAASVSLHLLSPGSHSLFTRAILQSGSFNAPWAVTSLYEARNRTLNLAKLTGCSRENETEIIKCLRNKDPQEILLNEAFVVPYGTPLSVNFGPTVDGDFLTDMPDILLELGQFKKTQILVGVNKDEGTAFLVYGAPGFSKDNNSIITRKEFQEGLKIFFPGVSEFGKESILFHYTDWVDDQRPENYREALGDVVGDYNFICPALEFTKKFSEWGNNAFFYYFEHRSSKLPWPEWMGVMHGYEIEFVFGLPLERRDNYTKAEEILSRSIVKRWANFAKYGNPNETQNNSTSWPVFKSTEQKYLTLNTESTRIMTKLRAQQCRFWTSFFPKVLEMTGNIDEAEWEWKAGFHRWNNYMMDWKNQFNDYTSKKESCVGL
# Sequence of human Elastase, ELANE (gene 1991) (P08246 whole entry, looked up): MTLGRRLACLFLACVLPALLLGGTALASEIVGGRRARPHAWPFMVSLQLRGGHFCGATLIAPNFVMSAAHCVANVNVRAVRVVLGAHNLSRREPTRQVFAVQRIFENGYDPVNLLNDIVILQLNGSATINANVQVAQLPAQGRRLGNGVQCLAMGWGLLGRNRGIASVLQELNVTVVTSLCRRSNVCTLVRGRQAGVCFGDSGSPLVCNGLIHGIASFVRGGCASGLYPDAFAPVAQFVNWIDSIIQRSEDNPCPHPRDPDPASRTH
# Sequence of human Beta-secretase (BACE), BACE1 (gene 23621) (P56817 whole entry, looked up): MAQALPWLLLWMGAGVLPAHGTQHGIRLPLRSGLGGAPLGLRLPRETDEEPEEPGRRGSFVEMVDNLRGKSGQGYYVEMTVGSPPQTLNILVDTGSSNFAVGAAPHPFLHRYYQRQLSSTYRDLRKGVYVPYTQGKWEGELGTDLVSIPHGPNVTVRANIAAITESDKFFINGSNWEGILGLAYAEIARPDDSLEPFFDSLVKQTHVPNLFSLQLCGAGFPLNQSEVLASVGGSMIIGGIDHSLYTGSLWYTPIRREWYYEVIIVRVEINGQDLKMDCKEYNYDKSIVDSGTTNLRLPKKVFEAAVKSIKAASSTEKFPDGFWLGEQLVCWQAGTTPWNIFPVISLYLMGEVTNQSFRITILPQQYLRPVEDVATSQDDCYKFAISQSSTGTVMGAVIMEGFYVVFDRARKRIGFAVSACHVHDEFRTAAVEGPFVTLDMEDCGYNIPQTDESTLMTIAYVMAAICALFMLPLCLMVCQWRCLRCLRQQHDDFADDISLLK
# Sequence of human AKT serine/threonine Kinase 1 (AKT1), AKT1 (gene 207) (P31749 whole entry, looked up): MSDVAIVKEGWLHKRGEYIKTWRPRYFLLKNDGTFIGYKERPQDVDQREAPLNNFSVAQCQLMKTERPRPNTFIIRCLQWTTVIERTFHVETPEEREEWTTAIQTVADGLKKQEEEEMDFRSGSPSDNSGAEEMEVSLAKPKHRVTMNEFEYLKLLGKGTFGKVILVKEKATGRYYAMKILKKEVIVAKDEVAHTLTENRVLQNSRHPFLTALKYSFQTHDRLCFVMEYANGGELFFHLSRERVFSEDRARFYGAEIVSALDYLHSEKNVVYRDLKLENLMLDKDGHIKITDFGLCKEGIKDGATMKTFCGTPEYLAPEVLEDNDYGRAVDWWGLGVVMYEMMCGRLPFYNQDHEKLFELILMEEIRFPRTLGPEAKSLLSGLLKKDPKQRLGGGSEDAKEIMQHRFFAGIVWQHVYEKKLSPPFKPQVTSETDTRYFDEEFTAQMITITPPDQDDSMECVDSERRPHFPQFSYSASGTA
# Sequence of human Casein Kinase 1-delta (CK1D), CSNK1D (gene 1453) (P48730 whole entry, looked up): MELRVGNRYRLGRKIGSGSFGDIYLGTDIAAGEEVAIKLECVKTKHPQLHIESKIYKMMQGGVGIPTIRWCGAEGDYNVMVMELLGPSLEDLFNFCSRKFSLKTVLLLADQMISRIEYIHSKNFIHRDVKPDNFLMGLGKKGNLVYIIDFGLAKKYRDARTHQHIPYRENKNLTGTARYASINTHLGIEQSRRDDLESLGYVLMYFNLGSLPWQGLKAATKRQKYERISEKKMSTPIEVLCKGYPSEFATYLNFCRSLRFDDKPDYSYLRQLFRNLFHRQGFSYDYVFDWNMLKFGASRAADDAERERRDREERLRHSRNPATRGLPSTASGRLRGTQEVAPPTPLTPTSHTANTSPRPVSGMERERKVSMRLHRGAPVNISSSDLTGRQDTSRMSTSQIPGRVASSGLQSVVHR
# Sequence of human Colony Stimulating Factor 1 Receptor (CSF1R), CSF1R (gene 1436) (P07333 whole entry, looked up): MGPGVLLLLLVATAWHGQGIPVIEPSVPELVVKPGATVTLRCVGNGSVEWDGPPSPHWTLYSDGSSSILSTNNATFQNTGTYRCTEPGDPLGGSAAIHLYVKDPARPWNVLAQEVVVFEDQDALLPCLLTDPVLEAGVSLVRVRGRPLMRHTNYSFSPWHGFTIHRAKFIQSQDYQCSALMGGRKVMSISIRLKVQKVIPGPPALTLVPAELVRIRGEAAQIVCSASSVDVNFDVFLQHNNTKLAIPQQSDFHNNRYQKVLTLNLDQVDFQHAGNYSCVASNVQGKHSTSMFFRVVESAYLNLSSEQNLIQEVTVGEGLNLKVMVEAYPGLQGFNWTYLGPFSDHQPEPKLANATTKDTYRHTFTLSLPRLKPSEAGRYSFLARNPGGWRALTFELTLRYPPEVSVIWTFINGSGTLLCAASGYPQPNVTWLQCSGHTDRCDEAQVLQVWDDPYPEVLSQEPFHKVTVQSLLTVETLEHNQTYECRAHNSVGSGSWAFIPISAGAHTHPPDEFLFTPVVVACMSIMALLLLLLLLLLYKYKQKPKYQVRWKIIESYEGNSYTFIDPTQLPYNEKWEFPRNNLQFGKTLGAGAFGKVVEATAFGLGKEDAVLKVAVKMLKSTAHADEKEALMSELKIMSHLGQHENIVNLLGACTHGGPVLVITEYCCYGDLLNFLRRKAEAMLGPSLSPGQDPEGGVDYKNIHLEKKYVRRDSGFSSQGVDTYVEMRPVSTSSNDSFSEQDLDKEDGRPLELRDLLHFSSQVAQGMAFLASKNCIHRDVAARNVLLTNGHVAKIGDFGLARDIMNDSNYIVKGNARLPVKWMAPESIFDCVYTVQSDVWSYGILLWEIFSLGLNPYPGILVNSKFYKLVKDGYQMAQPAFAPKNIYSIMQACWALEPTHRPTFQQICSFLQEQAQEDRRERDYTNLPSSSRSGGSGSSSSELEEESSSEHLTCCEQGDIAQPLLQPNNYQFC
# Sequence of human Janus Kinase 2 (Jak2), JAK2 (gene 3717) (O60674 whole entry, looked up): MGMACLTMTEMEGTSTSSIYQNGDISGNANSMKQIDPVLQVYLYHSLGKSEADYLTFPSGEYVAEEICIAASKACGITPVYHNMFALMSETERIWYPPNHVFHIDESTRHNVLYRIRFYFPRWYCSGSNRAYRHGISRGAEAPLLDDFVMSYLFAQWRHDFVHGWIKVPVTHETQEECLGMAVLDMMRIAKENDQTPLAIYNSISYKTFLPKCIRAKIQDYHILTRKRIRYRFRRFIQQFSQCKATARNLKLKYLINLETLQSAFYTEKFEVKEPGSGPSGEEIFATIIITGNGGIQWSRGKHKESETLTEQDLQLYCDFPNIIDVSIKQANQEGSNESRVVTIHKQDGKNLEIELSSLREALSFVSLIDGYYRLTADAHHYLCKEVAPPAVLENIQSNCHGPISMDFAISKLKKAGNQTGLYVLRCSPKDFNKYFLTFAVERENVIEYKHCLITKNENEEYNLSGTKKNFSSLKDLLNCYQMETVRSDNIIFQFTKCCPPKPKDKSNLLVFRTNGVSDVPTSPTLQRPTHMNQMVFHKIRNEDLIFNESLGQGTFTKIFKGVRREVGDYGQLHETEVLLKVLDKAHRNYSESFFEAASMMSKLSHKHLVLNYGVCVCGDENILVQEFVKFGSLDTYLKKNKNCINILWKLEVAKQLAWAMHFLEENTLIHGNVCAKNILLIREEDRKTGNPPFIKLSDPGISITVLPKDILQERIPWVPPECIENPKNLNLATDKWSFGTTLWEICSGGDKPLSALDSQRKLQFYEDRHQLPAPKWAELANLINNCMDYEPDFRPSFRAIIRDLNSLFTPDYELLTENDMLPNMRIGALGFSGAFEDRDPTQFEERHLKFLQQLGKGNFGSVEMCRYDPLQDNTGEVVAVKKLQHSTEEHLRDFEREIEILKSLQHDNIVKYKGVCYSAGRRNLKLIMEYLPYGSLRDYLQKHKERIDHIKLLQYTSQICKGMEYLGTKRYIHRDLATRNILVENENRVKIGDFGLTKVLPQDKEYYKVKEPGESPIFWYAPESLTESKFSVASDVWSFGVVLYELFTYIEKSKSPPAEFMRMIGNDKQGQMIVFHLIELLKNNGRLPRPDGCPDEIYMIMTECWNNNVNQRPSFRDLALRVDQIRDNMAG
# Sequence of human Acid Phosphatase 1 (ACP1), ACP1 (gene 52) (P24666 whole entry, looked up): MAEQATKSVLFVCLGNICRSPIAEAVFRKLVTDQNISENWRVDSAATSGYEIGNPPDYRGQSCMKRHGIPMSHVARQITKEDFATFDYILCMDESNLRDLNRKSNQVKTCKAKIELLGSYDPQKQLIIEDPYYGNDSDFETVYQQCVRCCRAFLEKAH
smiles,measurement,setting,value
CC(C)(C)c1csc(-c2cc3cc(OCc4ccccc4CC(=O)O)ccc3o2)n1,AC50,[1],17.1 µM (active)
same,outcome,[2],inactive
same,AC50,[3],12.5 µM (active)
same,AC50,[4],0.00515 µM (active)
CO[C@H]1/C=C/O[C@@]2(C)Oc3c(C)c(O)c4c(O)c(c(/C=N/N5CCN(C)CC5)c(O)c4c3C2=O)NC(=O)/C(C)=C\C=C\[C@H](C)[C@H](O)[C@@H](C)[C@@H](O)[C@@H](C)[C@H](OC(C)=O)[C@@H]1C,AC50,[5],25.1 µM (active)
same,outcome,[1],inactive
same,AC50,[6],6.48 µM (active)
same,AC50,[7],7.6 µM (active)
Cc1ccc(C(C)C)cc1,outcome,[1],inactive
CCCCOC(=O)c1ccc(O)cc1,outcome,[1],inactive
same,outcome,[8],inactive
O=C(O)Cc1cc(I)c(Oc2ccc(O)c(I)c2)c(I)c1,outcome,[1],inactive
same,outcome,[9],inactive
same,outcome,[2],inactive
same,outcome,[4],inactive
OCCO,outcome,[1],inactive
same,outcome,[10],inactive
Clc1cc(Cl)c2c(c1)N=C1CCCCCN1C2,outcome,CDK2 (gene 1017),inactive
same,AC50,[8],13.7 µM (active)
same,outcome,[11],inactive
same,outcome,[12],inactive
O=C(O)c1ccccc1-n1cc(C(=O)O)c(=O)c2cc(Nc3c(F)cc(F)cc3Cl)c(Cl)cc21,AC50,[1],5.43 µM (active)
same,AC50,[3],18.4 µM (active)
same,outcome,[12],inactive
O=CCCCC=O,AC50,[5],25 µM (active)
same,outcome,[9],inactive
same,outcome,[8],inactive
CC(C)(O)c1ccc(CNC(=O)c2cccnc2Oc2ccc3nonc3c2)cc1,outcome,[5],inactive
NC(=O)c1nc(-c2cccc(-c3cc(F)ccc3OCC(F)(F)C(F)(F)F)c2)n[nH]1,outcome,[1],inactive
CCN(CC)C(=O)c1cc(S(=O)(=O)Cc2ccccc2)c(N2CCC(c3ccccc3)CC2)cc1N(CC)CCN(C)C,outcome,[13],inactive
same,AC50,[8],0.0737 µM (active)
same,outcome,[4],inactive
O=C(Nc1ccc(Cl)cc1)Nc1ccc(Cl)c(Cl)c1,AC50,[1],16.3 µM (active)
same,outcome,[9],inactive
same,outcome,[7],inactive
CC/C(=C(/CC)c1ccc(O)cc1)c1ccc(O)cc1,outcome,[14],inactive
same,outcome,[5],inactive
same,outcome,[6],inactive
same,outcome,[9],inactive
same,outcome,[2],inactive
same,outcome,[3],inactive
same,outcome,[8],inactive
same,outcome,[11],inactive
CC[C@H](NC(=O)c1cc(F)ccc1NS(=O)(=O)c1cccc2cccnc12)c1ccccc1,outcome,[15],inactive
COc1cc(C(=O)NC2CCN(C)CC2)ccc1Nc1ncc2c(n1)N(C1CCCC1)CC(F)(F)C(=O)N2C,outcome,[1],inactive
same,outcome,CDK2 (gene 1017),inactive
same,AC50,[9],18.1 µM (active)
same,AC50,[2],11.2 µM (active)
same,outcome,[8],inactive
same,AC50,[10],0.00746 µM (active)
same,outcome,[16],inactive
CCCCCCCCCCCC[N+](C)(C)C,outcome,[6],inactive
CCCCCCCCOc1ccc(C(=O)c2ccccc2)c(O)c1,outcome,[6],inactive
O=C1c2ccccc2C(=O)N1CCc1noc(-c2ccc(CN3CCCCCC3)s2)n1,outcome,[9],inactive
c1ccc2n[nH]nc2c1,AC50,[9],25 µM (active)
c1ccc(C[n+]2cccc3ccccc32)cc1,outcome,[17],inactive
O=C1O[C@H]([C@@H](O)CO)C(O)=C1O,outcome,[10],inactive
CCCC(=O)OCCC(C)C,outcome,[16],inactive
